Giardia kill: Small Molecules that selectively kill Giardia lamblia: qHTS | Giardia lamblia trophozoite viability | activity change, % at 7.66 µM, hits read low | actives 0.15% (n = 340,000) | AID 540267, 2011; in the data active means activity change below about -80%; inconclusive means between about -30% and that limit;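 further: parasites exposed to compound for two days anaerobically before the ATP read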
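Trophozoite viability was measured as ATP-dependent luminescence, read 15-30 min after reagent addition. Before that, parasites at 100 cells/well were exposed to compounds for 48 h, anaerobically, at 37 deg C.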
ELG1 repair inh: qHTS screen for small molecules that inhibit ELG1-dependent DNA repair in human embryonic kidney (HEK293T) cells expressing luciferase-tagged ELG1. actives 2.3% (n = 330,000). HEK293T ELG1-luciferase reporter, luminescence, 16 h; DNA damage induced by 5-fluorouridine. AID 504467, 2011. Potency, µM (titrated, usually from 46.1 µM), for inactives: at the highest dose activity change, negative = inhibition, most hits filed as inhibitors; further: potency means the concentration at half of the fitted maximal effect; nearly all actives have a fitted effect of over 55% in size
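Luminescence from the luciferase reporter, measured 30 min after ONE-Glo reagent at room temperature, was the read-out. Beforehand, 2,000 cells per well were exposed for 16 hr at 37 °C to 5-fluorouridine together with compound or vehicle.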
Sfp inh: qHTS Assay for Inhibitors of Bacillus subtilis Sfp phosphopantetheinyl transferase (PPTase). Biochemical Sfp PPTase activity, qHTS. Potency, µM, for inactives: largest response in the series, negative = inhibition, usual class: inhibitors. actives 3.5% (n = 310,000). AID 1490, 2009;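 further: the enzyme is Sfp with the accession as filed and its product quenches rhodamine fluorescence; potency means the concentration at half of the fitted maximal effect; 0% = enzyme reaction without inhibitor and -100% = no enzyme wells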
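Compounds were incubated with enzyme (final 15 nM) for 15 min at room temperature before substrate addition started the reaction. Fluorescence at 525 nm excitation, 598 nm emission was recorded immediately and after 30 minutes.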
Coupling enz: qHTS Assay for Inhibitors of Fructose-1,6-bisphosphate Aldolase from Giardia Lamblia: Coupling assay counterscreen; coupling enzyme system counterscreen, AmpLite Red fluorescence; activity change, negative = inhibition, % at 58.2 µM, hits read low; actives 0.67% (n = 290,000); AID 2472, 2010; in the data active means activity change below about -30%
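Fluorescence at 525 nm excitation and 598 nm emission measured inhibition of the coupled detection system without aldolase. Compounds (at 57.5 uM final) were preincubated 10 min at room temperature with coupling enzyme reagent before a 20 min substrate/AmpLite Red step.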
An asterisk follows results filed as active; ? = inconclusive; . = no result shown; ! = not confirmed by another sample. Sampled rows, rich in hits. Any-hit rate of the full collection: about 5.5%. Unless noted, the call rests on the fitted dose curve; in most records, active means well fitted curve in the direction sought with a large enough effect; inconclusive means small, poorly fitted or top-dose-only effect, or another doubt; inactive means no such curve, though single readings can be large; an effect the other way counts as inactive or inconclusive. Unless noted, on the % scale 0 is the no-effect control and ±100 the full control effect.

SMILES	Giardia kill	ELG1 repair inh	Sfp inh	Coupling enz
Cc1ccc(-n2c(/C=C/c3ccc4c(c3)OCO4)nc3ccccc3c2=O)cc1	.	18.4µM*	?	-0.6
Oc1ccccc1/C=N/NP(=S)(c1ccccc1)c1ccccc1	-10.5	0.0%	38.6%	-2.4
CNC(C)C(O)c1ccc(O)cc1 (stereo unspecified)	.	.	7.9%	.
CCCC(c1nnnn1Cc1cccs1)N1CCN(c2nc3ccccc3s2)CC1 (stereo unspecified)	-4.6	23.1µM*	-10.8%	4.9
CC(C)(C)[C@]1(O)C[C@@H]2OC(=O)CC23C(=O)O[C@@H]2OC(=O)[C@H](O)C231 (stereo partly specified)	.	.	15.1%	2.1
O=C1NC(=O)N(Cc2ccc(F)cc2)C(=O)/C1=C\c1ccc(N2CCCC2)cc1	-5.4	-11.5%	?	0.0
Cc1cnc2c(C(=O)O)c(Cl)ccc2c1	.	.	1.0%	-1.0
CC1=C[C@H]2[C@]3(O)C(C=C(CO)C[C@]2(O)C1=O)[C@@H]1C(C)(C)[C@]1(O)[C@H](O)[C@H]3C (stereo partly specified)	.	.	4.4%	0.9
C[C@@H]1O[C@@H](OC2CC(O)C3(CO)C4C(CCC3(O)C2)C2(O)CCC(C3=CC(=O)OC3)C2(C)C[C@H]4O)[C@H](O)[C@H](O)[C@H]1O (stereo partly specified)	.	.	6.3%	1.2
C=COCCn1c(C)c(C(=O)OCC)c2cc(O)ccc21	-10.2	-10.0%	8.2%	1.6
O=C1NC(=O)N(CCc2ccc(F)cc2)C(=O)/C1=C/c1cccs1	-19.3	-13.4%	25.1µM*	3.7
O=C1NC(=O)N(c2ccccc2F)C(=O)/C1=C/c1ccc(Sc2nc3ccccc3[nH]2)o1	-2.7	2.2%	50.1µM*	5.9
CC(=O)OC[C@]12C[C@H](OC(=O)CC(C)C)C(C)=C[C@H]1O[C@H]1[C@H](O)[C@@H](OC(C)=O)[C@@]2(C)[C@]12CO2	.	.	10.1%	-0.1
Cc1ccc(N2C(=O)NC(=O)/C(=C/c3cnc(-c4ccccc4)nc3)C2=O)cc1C	7.1	13.5%	?	6.5
CS(=O)(=O)N1CCC2(CCCN(Cc3ccncc3)C2)CC1	.	.	2.4%	2.4
O=c1c2cc([N+](=O)[O-])ccc2nc(CN2CCOCC2)n1-c1ccccc1F	.	-1.3%	22.4µM*	-6.1
c1ccc2c(c1)[IH]c1ccccc1-2	-98.4*	.	.	.
O=C1NC(=O)N(Cc2ccc(F)cc2)C(=O)/C1=C\c1ccc([N+](=O)[O-])s1	-7.6	2.4%	39.8µM*	-5.6
Cn1cccc1/C=C1\C(=O)NC(=O)N(CCC2=CCCCC2)C1=O	-13.0	21.3%	3.3%	2.9
COCCNC(=O)Cn1cc(/C=C2\C(=O)NC(=O)N(c3ccccc3F)C2=O)c2ccccc21	4.9	13.5%	-0.4%	5.5
COc1ccc(NC(=O)N2CCC3(CC2)CCN(C(=O)Oc2ccccc2)CC3)cc1	.	.	12.2%	0.8
CCC1C=CC=CC[C@H](C)[C@@H](O)[C@](C)(O)C(=O)[C@@H](C)[C@H](O)[C@@H](C)C(=O)[C@H](C)[C@@H](O)[C@H](C)C=CC(=O)OC2[C@@H](C)C(CC1)OC1(CC[C@@H](C)C(C[C@H](C)O)O1)[C@@H]2C (stereo partly specified)	.	11.6µM*	.	.
COc1cc(C2c3cc4c(cc3C(O)C3COC(=O)C23)OCO4)cc(OC)c1O (stereo unspecified)	.	.	-8.8%	-0.1
O=C(Oc1ccccc1)N1CCC[C@@]2(CCN(Cc3cc(C(F)(F)F)cc(C(F)(F)F)c3)C2)C1	.	.	9.8%	-0.6
Cc1c(N=Cc2c(O)n(CCc3ccccc3)c(=O)[nH]c2=O)c(=O)n(-c2ccccc2)n1C	-22.6	-6.8%	4.7%	4.9
SMILES	Giardia kill	ELG1 repair inh	Sfp inh	Coupling enz
Cc1c(C(=O)N2CCC3(CC2)OCCO3)sc2ncnc(N(C)c3ccccc3)c12	-21.9	?	1.1%	3.6
CCCC[C@@H](C)[C@@H](OC(=O)C[C@@H](CC(=O)O)C(=O)O)[C@H](C[C@@H](C)CCCCCC[C@@H](O)C[C@H](O)[C@H](C)N)OC(=O)C[C@@H](CC(=O)O)C(=O)O	.	.	14.0%	8.6
C=C1[C@@H](O)C2C=CC[C@H](C)C(=O)[C@@](C)(O)C=C[C@@H](OC(C)=O)[C@@]23C(=O)N[C@H](Cc2ccccc2)[C@@H]3[C@@H]1C (stereo partly specified)	.	.	-14.5%	1.6
CN1Cc2ccccc2[C@@H]2c3cccc4[nH]cc(c34)C[C@H]21	.	.	79.4µM*!	-13.8
Cc1nc(N)sc1CCN	.	.	-0.1%	-1.1
COc1ccc(C=C2C(=O)NC(=S)NC2=O)cc1OC	5.8	.	.	.
O=C1NC(=O)N(c2cccc(Cl)c2)C(=O)/C1=C\c1ccc(Sc2nc3ccccc3[nH]2)o1	-25.4	20.9%	39.8µM*	5.5
CCOC(=O)c1c(/N=C/C2C(=O)NC(=O)NC2=O)sc2c1CCC2	-16.9	2.2%	35.5µM*	0.6
COc1ccc(/C=C2/C(=O)NC(=S)N(C3CC3)C2=O)cc1CN1C(=O)c2ccccc2C1=O	6.5	-0.2%	25.1µM*	1.6
COc1cccc(N2C(=O)NC(=O)/C(=C/c3ccc4c(c3)Cc3ccccc3-4)C2=O)c1	3.1	?	56.2µM*	2.8
C[C@]12CC[C@@H]3c4ccc(O[C@@H]5O[C@H](C(=O)O)[C@@H](O)[C@H](O)[C@H]5O)cc4CC[C@H]3[C@@H]1C[C@@H](O)[C@@H]2O	-23.6	7.5%	79.4µM*	-13.4
O=c1c2ccccc2nc(/C=C/c2ccc(O)cc2)n1-c1ccc(O)cc1	-2.9	-29.8%	9.3%	-0.5
Cc1o[nH]c(=O)c1C[C@H](N)C(=O)O	.	.	79.4µM*!	2.6
CCOC(=O)c1cc(CC)sc1/N=C/c1c(O)[nH]c(=S)[nH]c1=O	21.1	-1.1%	8.91µM*	-88.3*
C=CCN1C(=O)NC(=O)/C(=C/c2cnc(SC)nc2)C1=O	7.1	-24.4%	31.6µM*	0.4
O=c1c2cc(N3CCOCC3)ccc2[nH]c(=S)n1Cc1ccc(Cl)cc1	11.5	?	15.8µM*	-8.6
CCOc1cc(/C=C2/C(=O)NC(=O)N(c3ccc(CC)cc3)C2=O)ccc1OC(=O)c1cccs1	2.6	-9.6%	79.4µM*	1.0
CC(C)NCC(O)c1ccccc1Cl (stereo unspecified)	.	.	10.9%	.
Cc1occc1C(=O)Nc1ccccc1	.	.	4.6%	-2.1
COc1ccc(CN2C(=O)NC(=O)/C(=C/c3ccc([N+](=O)[O-])s3)C2=O)cc1	-20.1	19.0%	20µM*	-3.6
CCOC(=O)c1cccc([P+](=O)O)c1	?	-0.6%	9.6%	1.8
Nc1ncnc2c1ccn2[C@@H]1O[C@H](CO)[C@@H](O)[C@H]1O	-9.2	.	8.6%	-0.8
NCCc1cc(O)c(O)cc1O	-4.1	.	63.1µM*	-57.3*
CCOC(=O)c1cc(CC)sc1/N=C/C1C(=O)NC(=S)NC1=O	-6.1	4.6%	17.8µM*	-38.8*
CC(C)c1ccc(N2C(=O)NC(=O)/C(=C\c3cnc(-c4ccccc4)nc3)C2=O)cc1	-21.3	?	44.7µM*	10.6
O=C1NC(=O)N(c2ccccc2)C(=O)/C1=C/c1ccc(Sc2ccccc2)o1	3.9	12.2%	22.4µM*	2.3
C[C@H](NC(C)(C)C)C(=O)c1cccc(Cl)c1	.	.	29.9%	2.8

High-throughput results from PubChem BioAssay.
